# IL1B secr inh – inflammasome signaling inhibition, IL-1 beta readout; AID 743279; activity change, % at 57.5 µM; 360,000 tested, 4.7% active; THP-1 LPS/ATP IL-1B secretion, AlphaLISA, 16 h; active compounds read low; in the data active = activity change below about -50%; inconclusive = mostly about -30% to -49%
#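 Secreted IL-1B measured by AlphaLISA bead assay after 16 h compound exposure of THP-1 cells; compounds (final up to 57.5 uM) added 1 h before LPS (250 ng/mL) and ATP (1.25 mM) stimulation; lower signal means less secretion.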
# TDP1 cell noCPT – qHTS for Inhibitors of human tyrosyl-DNA phosphodiesterase 1 (TDP1): qHTS in cells in absence of CPT | DT40 Tdp1-/- hTDP1 cells, no CPT, ATP luminescence, 48 h | Potency, µM (highest dose often 46.2 µM), inactives show at the top dose activity change, negative = growth inhibition, usual class: inhibitors | 420,000 tested, 15% active | AID 686978, 2013; also: potency is read from the fitted curve at half-maximal effect; nearly all actives have a fitted effect of over 55% in size
#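 Chicken DT40 Tdp1-/- cells stably complemented with human TDP1 were seeded at 400 cells/well with DMSO in place of 20 nM camptothecin. After compound pinning, cells grew at least 48 hr at 37 °C; viability read by CellTiter-Glo luminescence.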
# HT1080 IDH1KD tx – kills HT-1080 cells with IDH1 knockdown; HT-1080 IDH1 knockdown viability, ATP luminescence, 48 h; Potency, µM (highest dose often 46.1 µM), inactives show at the top dose activity, negative = toxicity, usual class: cytotoxic; 360,000 tested, 2% active; AID 686971;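 also: potency is read from the fitted curve at half-maximal effect; 0% = DMSO wells and -100% = cell-free medium wells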
#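 Cytotoxicity counter-line: IDH1KD HT-1080, 48 h, CellTiter-Glo. Curves classed by r2, magnitude and activity.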
# HT1080NT lethal – kills 2HG-producing HT-1080-NT fibrosarcoma cells; 360,000 tested, 1.6% active; AID 686970; HT-1080-NT fibrosarcoma viability, CellTiter-Glo ATP luminescence, 48 h; Potency, µM (doses to about 46.1 µM), inactives show at the top dose activity, negative = less viability, hits mostly cytotoxic;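 also: NT is the 2HG producing partner of a matched IDH1 knockdown line; potency is read from the fitted curve at half-maximal effect; 0% = DMSO-treated cells and -100% = media-only wells without cells; nearly all actives have a fitted effect of over 55% in size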
#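 A 48-hour cytotoxicity screen used HT-1080-NT cells plated 2 hours before compound delivery. ATP-based CellTiter-Glo luminescence measured viability, normalized to DMSO and no-cell controls.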
# DT40 TDP1 CPT – DT40-hTDP1 cell growth loss with CPT | chicken DT40 Tdp1-/-;hTDP1 cells + 20 nM CPT, ATP luminescence, 48 h | Potency, µM (titrated, usually from 46.2 µM), for inactives: at the highest dose activity change, negative = growth inhibition, usual class: inhibitors | 420,000 tested, 12% active | AID 686979; also: potency is read from the fitted curve at half-maximal effect; nearly all actives have a fitted effect of over 55% in size
#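 Cell growth measured by CellTiter-Glo luminescence after a minimum 48 h, 37 C compound exposure with 20 nM CPT in Tdp1-knockout DT40 cells stably expressing hTDP1, seeded 400/well; qHTS titration format.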
# ALOX12 inh – inhibitors of human 12S-lipoxygenase ALOX12 | P18054 | purified 12hLO, xylenol orange hydroperoxide absorbance | Potency, µM (doses to about 108 µM), inactives show at the highest dose activity change, negative = inhibition, usual class: inhibitors | 580,000 tested, 1.1% active | AID 1671190; also: potency is read from the fitted curve at half-maximal effect
# Target sequence (P18054 whole entry, looked up): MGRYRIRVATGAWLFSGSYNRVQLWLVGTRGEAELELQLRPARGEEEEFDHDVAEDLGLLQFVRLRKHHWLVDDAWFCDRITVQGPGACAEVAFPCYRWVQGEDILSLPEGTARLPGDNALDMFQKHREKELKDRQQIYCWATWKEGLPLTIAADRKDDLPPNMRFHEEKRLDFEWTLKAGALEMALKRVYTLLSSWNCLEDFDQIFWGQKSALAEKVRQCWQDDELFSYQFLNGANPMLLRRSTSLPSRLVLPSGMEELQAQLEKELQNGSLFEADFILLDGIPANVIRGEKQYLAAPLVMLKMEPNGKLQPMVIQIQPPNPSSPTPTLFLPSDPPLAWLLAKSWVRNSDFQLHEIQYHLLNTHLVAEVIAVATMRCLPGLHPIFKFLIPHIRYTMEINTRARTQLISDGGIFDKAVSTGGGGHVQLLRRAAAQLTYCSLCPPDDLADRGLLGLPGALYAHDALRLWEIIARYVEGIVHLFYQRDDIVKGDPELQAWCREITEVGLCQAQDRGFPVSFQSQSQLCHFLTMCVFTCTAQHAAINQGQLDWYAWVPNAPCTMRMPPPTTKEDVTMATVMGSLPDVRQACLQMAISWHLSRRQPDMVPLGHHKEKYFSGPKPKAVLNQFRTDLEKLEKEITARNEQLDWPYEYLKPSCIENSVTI
#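 Hydroperoxide product was detected by ferrous iron/xylenol orange as the 573 to 405 nm absorbance ratio. Arachidonic acid at 40 uM (final) was turned over for 30 min at room temperature by 150 nM human 12hLO, pH 7.0 Hepes buffer, after 15 min compound preincubation.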
# Numbers without * were called inactive; ? = inconclusive; . = no result given; [ ] = remark or other dose. This excerpt belongs to a sample that is enriched for hits. Unless noted, calls follow the shape of the dose curve; as a rule, active = well fitted curve in the direction sought with a large enough effect; inconclusive = small, poorly fitted or top-dose-only effect, or another doubt; inactive = no such curve, though single readings can be large; an effect the other way counts as inactive or inconclusive. Unless noted, % is scaled to controls: 0 for no effect and ±100 for the full control effect.
SMILES,IL1B secr inh,TDP1 cell noCPT,HT1080 IDH1KD tx,HT1080NT lethal,DT40 TDP1 CPT,ALOX12 inh
Cc1oc2cc3oc(=O)c(CCC(=O)NCCCN4CCOCC4)c(C)c3cc2c1C,?,?,-10%,-10%,23µM*,10%
C/C(=N/NC(=O)c1ccccc1)c1ccc(Cl)s1,.,.,.,.,.,-9%
OC(COCc1ccc2c(c1)OCO2)CN1CCC(Cc2ccccc2)CC1 (stereo not given),-71*,?,?,0%,?,-29%
CC(=O)Oc1ccc2ccccc2c1C(NC(=O)C(C)C)c1cccc([N+](=O)[O-])c1 (stereo not given),-74*,?,0%,?,?,-8%
OC(COc1c(F)cc(Br)cc1F)CN1CCOCC1 (stereo not given),-5,2%,5%,-1%,3%,-8%
O=C(OCc1ccccc1)c1cccc(-c2nnc(-c3ccccc3)o2)c1,-2,-16%,-4%,22%,?,7%
Clc1ccc(-c2cnc3cccnn23)cc1,10,?,-12%,-15%,?,?
Cc1ccc(C(=O)c2cc([N+](=O)[O-])ccc2N2CC(C)OC(C)C2)cc1 (stereo not given),33,3.3µM*,?,18µM*,5.8µM*,-24%
CCCOc1ccc(-c2nc3ccc4ccccc4c3c3c2CCC3)cc1,.,.,.,.,.,-1%
CC[C@@H]1C(c2ccc(F)cc2)=NN(c2ccc(Br)cc2)[C@H]1C(=O)N1CCOC1=O,-74*,?,-23%,-16%,?,-4%
CC[N+](C)(C)c1ccc(/C=C/c2ccc3ccccc3n2)cc1,.,?,.,.,0.028µM*,.
Cc1cc(C)nc(/N=C(\N)Nc2ccc(OCCC(C)C)cc2)n1,-98*,12µM*,23µM*,15µM*,9.2µM*,-32%
CSc1ccc(C(=O)Nc2cc(C)ccc2F)cc1,.,.,.,.,.,2%
CCOC(=O)Nc1sc2nc(C)cc(C)c2c1-n1cccc1,-11,9.2µM*,-29%,-26%,23µM*,-18%
COc1cccc(NC(=O)CSCn2nnc3c(=O)[nH]c(Cc4ccc(F)cc4)nc32)c1,.,4.1µM*,.,.,-22%,4%
CCc1ccccc1N1CCN(S(=O)(=O)c2ccc(F)c(C)c2)CC1,-10,21µM*,10%,7%,?,?
CCCNc1nc2ccccc2nc1C(=O)Nc1ccc(Cl)cc1,.,.,.,.,.,-11%
O=c1c2ccccc2nc2n1C(CBr)CN2 (stereo not given),-15,10%,20%,?,3%,17%
Cc1ccc(CSC(Nc2ccc(F)cc2)=C(C#N)C#N)cc1,-57*,3.3µM*,?,?,3.7µM*,?
Cc1nc(-c2cccnc2)sc1C(=O)Nc1cccc(C(F)(F)F)c1,10,18µM*,18%,10%,?,-3%
Nc1ncnc2c1ncn2[C@@H]1O[C@H](C(=O)NS(=O)(=O)c2cccc(F)c2)[C@@H](O)[C@H]1O,9,6%,5%,3%,3%,1%
O=C(NCC(=O)N1CCN(c2ccc(C(F)(F)F)cn2)CC1)c1ccc(Br)o1,9,6.5µM*,0%,1%,21µM*,-1%
Cc1cccc(-n2cc(CN3CCN(c4ccccn4)CC3)c(-c3cccc(F)c3)n2)c1,3,-3%,-5%,0%,?,-7%
